Columns and labels:
Type in all cases: functional
[1] = molecular target: Solute carrier family 2, facilitated glucose transporter member 1 (Homo sapiens) (UniProt P11166); assay: ST_JUDE_LEISH: Cytotoxicity at 2uM final concentration against transgenic Leishmania Mexicana promastigotes LmGLUT1 that are glucose transport deficient and complemented with the human glucose transporter GLUT1. Activity is measured by DNA content using SYBR green in vitro
[2] = molecular target: Hexose transporter 1 (Plasmodium falciparum) (UniProt O97467); assay: ST_JUDE_LEISH: Cytotoxicity at 2uM final concentration against transgenic Leishmania Mexicana promastigotes LmPfHT that are glucose transport deficient and complemented with the Plasmodium falciparum hexose transporter. Activity is measured by DNA content using SYBR green in vitro
[3] = molecular target: Glucose transporter (Leishmania mexicana) (UniProt O61059); assay: ST_JUDE_LEISH: Cytotoxicity at 2uM final concentration against transgenic Leishmania Mexicana promastigotes LmGT2 that are glucose transport deficient and complemented with the L. Mexicana glucose transporter 2. Activity is measured by DNA content using SYBR green in vitro

Chain of Solute carrier family 2, facilitated glucose transporter member 1 (Homo sapiens) (P11166 whole entry): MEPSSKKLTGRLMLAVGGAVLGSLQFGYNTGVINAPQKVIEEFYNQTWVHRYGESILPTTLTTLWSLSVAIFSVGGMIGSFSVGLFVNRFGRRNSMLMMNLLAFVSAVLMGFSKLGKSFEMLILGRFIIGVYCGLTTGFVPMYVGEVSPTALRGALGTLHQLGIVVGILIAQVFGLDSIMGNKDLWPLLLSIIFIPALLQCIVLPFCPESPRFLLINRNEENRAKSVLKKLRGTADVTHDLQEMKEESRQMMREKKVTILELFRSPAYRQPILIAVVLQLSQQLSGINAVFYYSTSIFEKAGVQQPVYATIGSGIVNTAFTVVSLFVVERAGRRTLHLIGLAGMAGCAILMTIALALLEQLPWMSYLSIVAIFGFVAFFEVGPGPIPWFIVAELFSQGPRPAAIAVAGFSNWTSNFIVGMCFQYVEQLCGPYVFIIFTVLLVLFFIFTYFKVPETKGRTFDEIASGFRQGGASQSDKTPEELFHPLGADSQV

Compound | inhibition [1] | inhibition [2] | inhibition [3]
COc1cc2nc(N3CCN(C(=O)c4ccc(N(C(=O)OC(C)(C)C)C(=O)OC(C)(C)C)cc4)CC3)nc(N)c2cc1OC | -0.43% | -0.06% | 0.52%
COc1ccc(S(=O)(=O)NC2CCN(c3ccnc4cc(Cl)ccc34)C2)cc1 (centres undefined) | 4.03% | 1.1% | 0.63%
CC1(C)N=C(N)N=C(N)N1c1ccc(Br)cc1 | 0.61% | 1.29% | 3.63%
FC(F)(F)c1ccc(Nc2nnnc3ccccc23)cc1 | 7.74% | 7.45% | 6.1%
N#Cc1cccc(C(=O)NC2CCN(c3ccnc(Nc4ccc(F)cc4)n3)C2)c1 (centres undefined) | 2.56% | 2.47% | 0.63%
COc1ccc2nc(NC(N)=NC(=O)Nc3ccccc3)nc(C)c2c1 | 2.55% | 2.15% | 0.15%
Cc1cc(N2CCOCC2)nc(Nc2ccc(NC(=O)c3cccc4ccccc34)cc2)n1 | 7.25% | 8.47% | 5.87%
COc1cc(NC(=O)N2CCOC(CCN3CCC4(CCc5ccccc54)CC3)(c3ccc(Cl)c(Cl)c3)C2)cc(OC)c1 (centres undefined) | 3.64% | 1.66% | 1.53%
CCOC(=O)c1cc(Cl)cc(Cl)c1OCCCON1C(=N)N=C(N)NC1(C)C | 0.88% | 0.77% | 1.35%
CC(C)c1cccc(OCC2CCN(c3ccc(C(=O)Nc4ccccc4)cn3)CC2)c1 | 11.2% | 10.6% | 9.04%
CC1(C)NC(N)=NC(=N)N1OCc1cccc(Cl)c1Cl | 2.02% | 3.75% | 2.46%
CC(Oc1c(C2CCN(CCCCNC(=O)c3ccc(-c4ccc(C#N)cc4)cc3)CC2)ccc2c1CCCC2)C(N)=O (centres undefined) | -0.84% | 1.22% | 0.3%
CCNc1cc(C(=O)N[C@@H](Cc2ccccc2)[C@H](O)CNC2(C(C)C)CCC2)cc(N2CCCCS2(=O)=O)c1 | -0.22% | 0.75% | -2.45%
CC(C)C(=O)ONC1=NC(C)(C)N(OCCCOc2cc(Cl)c(Cl)cc2Cl)C(NOC(=O)C(C)C)=N1 | -0.37% | 1.64% | -0.44%
FC(F)(F)COc1ccc(CNCCCCCCNCc2ccc(OCC(F)(F)F)c3ccccc23)c2ccccc12 | 113% | 107% | 108%
CC(C)(Oc1c(C2CCN(CCCCNC(=O)c3ccc(-c4ccc(Cl)cc4)cc3)CC2)ccc2c1CCCC2)C(N)=O | -2.15% | -0.94% | -1.84%
COc1ccccc1CCNc1nc(C)cc(N[C@@H](Cc2ccccc2)C(=O)Nc2ccccc2)n1 | 12% | 10.7% | 8.65%
COc1ccc2c(NN=Cc3ccncc3)ccnc2c1 | -0.81% | -0.51% | -0.6%
Cc1ccc(C)c(CN2CCC(CNC(=O)c3cc4ccc5cccnc5c4[nH]3)CC2)c1 | 0.51% | -0.66% | -0.23%
O=C(Nc1cc(Cl)ccc1Cl)N[C@H]1CCN(CCCCCNC(=O)C2CC2c2ccc(Cl)c(Cl)c2)C1 (some centres undefined) | 1.43% | 1.2% | 4.46%
CC(C)c1ccc(NC(=O)c2ccc(CN3CCCN(CC4CCCCC4)CC3)cc2)cc1 | 3.95% | 2.01% | 5.69%
O=C(c1ccco1)N1CCN(c2ccc([N+](=O)[O-])c(NC3CC3)c2)CC1 | 0.6% | 0.13% | -1.35%
O=C(N[C@H]1CCN(Cc2ccc(OCCCN3CCCCC3)cc2)C1)c1ccc(Cl)c(Cl)c1 | 2.14% | 3.98% | 3.42%
COc1ccc(C(=O)O)cc1OCc1ccccc1 | 0.41% | -0.29% | 0.75%
COc1ccccc1CNC(=O)c1cc(C2CC2)nc2c1cnn2C(C)C | 15.2% | 11.5% | 8.12%

Compound | inhibition [1] | inhibition [2] | inhibition [3]
COc1ccc(Cl)cc1C(=O)Nc1ccc(-c2nc3ccccc3[nH]2)cc1 | 4.93% | 3.29% | 1.35%
COc1ccc(-c2ccc(NC(=O)c3cccc(C#N)c3)cc2)cc1CN1CCN(C)CC1 | 4.33% | 6.51% | 1.6%
Cc1cccc2nc(-c3ccc(-c4ccc(CN5CCCC(N)C5)cc4)s3)[nH]c12 (centres undefined) | 0.2% | 0.06% | 0.74%
Cn1c(-c2ccccc2)cc2c3c(=O)cc(C(F)(F)F)[nH]c3ccc21 | 13.8% | 13.1% | 14.1%
N=C(N)c1ccc(NN=Cc2ccc(Oc3ccc(C(=N)N)cc3)cc2)cc1 | 3.43% | 3.55% | 0.79%
COc1ccc(NC(=O)Nc2cccc(-c3cccc(-c4nc5ccccc5[nH]4)c3)c2)cc1 | -1.96% | -0.16% | -1.98%
O=C(Nc1ccc(N2CCN(Cc3ccccc3Cl)CC2)cc1)c1ccc([N+](=O)[O-])o1 | 71.5% | 51.2% | 11.1%
N=C(N)NC(=O)Nc1cc(Cl)c(Cl)c(Cl)c1 | 2.56% | 4% | 2.18%
CCN(CC)CCN(Cc1ccc(-c2ccc(C(F)(F)F)cc2)cc1)C(=O)Cn1c(CCc2cc(F)c(F)cc2F)nc(=O)c2ccccc21 | 13.6% | 12.3% | 12.8%
COC(=O)c1ccc(C(=O)NCCCCN2CCC(c3ccc4c(c3OC)CCCC4)CC2)cc1-c1ccc(C(F)(F)F)cc1 | 2.23% | 1.47% | 2.29%
O=C(c1cccs1)N1N=C(c2cccs2)CC1c1cccc([N+](=O)[O-])c1 (centres undefined) | 8.21% | 5.4% | 7.21%
O=C(c1cccc(-c2ccc(-c3nc4cc(F)ccc4[nH]3)s2)c1)N1CCCCC1CN1CCC(O)C1 (centres undefined) | 2.59% | 1.6% | 1.75%
N#CCSc1nnc(-c2ccccc2)c2ccccc12 | 2.6% | 9.44% | -0.1%
CCOC(=O)c1nc(-c2cc(Cl)nc(Cl)c2)[nH]c1NC(=S)NCCCN1CCOCC1 | 2.49% | 1.96% | 0.84%
CCN1CCC(N(Cc2ccc(-c3ccc(C(F)(F)F)cc3)cc2)C(=O)Cn2c(CCc3cccc(F)c3F)cc(=O)c3ccccc32)CC1 | -0.63% | -0.01% | -2.06%
CCC(CC)OC(=O)C(C)c1cccc(C(=O)c2ccccc2)c1 (centres undefined) | 2.22% | -0.21% | 1.64%
Cc1ccc(N2CCN(CCCCNC(=O)c3ccc(NC(=O)c4ccc(Cl)cc4)cc3)CC2)c(C)c1 | 3.93% | 5.9% | 2.64%
COc1cc(-c2cnc(N)c(-c3nc4ccccc4[nH]3)c2)cc(OC)c1OC | 5.26% | 9.19% | 1.47%
CC(C)C[C@H](NC(=O)c1ccc(OCCN2CCOCC2)cc1)C(=O)N[C@H](/C=N/N1CC(=O)NC1=O)CCc1ccccc1 | 3.3% | 4.15% | 2.88%
CCCc1cc(OC)c(C[C@@H]2c3cc(O)c(Cl)cc3CCN2C)cc1OC | 3.17% | 2.87% | 3%
COc1ccc(-c2ccc(NC(=O)c3cccc(C#N)c3)cc2)cc1CN1CCCN(C)CC1 | 4.08% | 2.42% | -0.48%
Fc1ccc(NC(S)=NN=Cc2ccccn2)cc1 | 4.22% | 2.09% | -1.91%
CN1CCC(N2CCN(Cc3ccc(-c4cccc(-c5nc6cc(F)ccc6[nH]5)c4)cc3)CC2)CC1 | 2.39% | 2.13% | 2.94%
Cc1nc(-c2nc(N3CCC(C(N)=O)CC3)ncc2-c2ccsc2)sc1C | 8.94% | 7.69% | 6.73%
CN(C)c1cccc2c1nc(-c1ccco1)n2CC1CCCN1 (centres undefined) | -1.97% | -3.51% | -0.52%

Compound | inhibition [1] | inhibition [2] | inhibition [3]
CCOc1cc(C)ccc1C1CCN(CCCCNC(=O)c2ccc(-c3ccc(Cl)cn3)cc2)CC1 | 1.1% | -0.06% | -0.83%
O=C(NCCCCCN1CCC(c2c[nH]c3ccccc23)CC1)c1ccc(-c2ccccc2)nc1 | 2.41% | 2.42% | 2.97%
Cc1c2ccncc2c(C)c2c1[nH]c1cc(Cc3ccccc3)c(O)cc12 | 3.52% | 4.1% | -3.09%
COc1cccc2c(O)c(CNC3CCCCC3)ccc12 | -0.95% | -0.26% | 1.11%
COc1ccc(-c2cccc(NC(=O)c3ccc(Cl)cc3)c2)cc1CN1CCCC1 | 11.3% | 9.27% | 5.55%
COc1ccc(NC(=O)NCC2CCCN(CCCCCNC(=O)/C=C/c3ccc(Cl)c(Cl)c3)C2)c(OC)c1 (centres undefined) | -0.03% | 3.1% | 0.18%
CC(C)(C)c1ccc(S(=O)(=O)Nc2cc(Cl)ccc2Cn2ccc(N3CCNCC3)nc2=O)cc1 | -1.22% | -3.39% | -1.02%
c1cc(-c2ccc(CNCCc3ccncc3)cc2)cc(-c2nc3ccccc3[nH]2)c1 | 1.85% | 0.82% | 3.55%
CN1CCC(C(=O)Nc2ccc(-c3cccc(-c4nc5cc(C(F)(F)F)ccc5[nH]4)c3)cc2)CC1 | 0.78% | 2.62% | 2.31%
Nc1c(Cl)cc(C(O)CNCCCCCOCCCc2ccc(O)c3ncccc23)cc1Cl (centres undefined) | 103% | 99.7% | 97.5%
CCCCc1ccc2ncc(C(=O)OCC)c(O)c2c1 | -1.09% | -0.73% | -3.16%
Cc1c(Cl)cccc1S(=O)(=O)N1CCCCC(c2ccc(C(F)(F)F)cc2)=N1 | 0.39% | 3.08% | -0.52%
O=C(/C=C/c1ccc(Cl)c(Cl)c1)NCCCCCN1CCC(CCNC(=O)c2snnc2-c2ccccc2)CC1 | 0.24% | 4.7% | -0.16%
COc1ccc(Br)cc1/C=C/C(=O)Nc1ccc(C2CCN(C)CC2)cc1 | 3.58% | 3.16% | 4.19%
CC(=O)Nc1cccc(-c2cn(-c3ccc(OCc4cccc(F)c4)c(Cl)c3)c3ncncc23)c1 | 2.04% | 0.08% | -0.28%
COC(=O)C(c1ccc(NC(=O)[C@H](CC(C)C)NC(=O)OC(C)(C)C)cc1)c1ccc(NC(=O)[C@H](CC(C)C)NC(=O)OC(C)(C)C)cc1 | -0.28% | 0.91% | 0.27%
CS(=O)(=O)CCNC(=O)c1ccc(-c2cc3c(Nc4ccc5c(cnn5Cc5ccccc5)c4)ncnc3cn2)o1 | 3.86% | 3.93% | 4.93%
CCCCCCC(C)c1cc(O)c2c(c1)OC(=O)CC2(CC)c1ccccn1 (centres undefined) | 1.55% | 3.13% | 1.77%
CCC(c1ccccc1)c1nn2c(-c3cccs3)nnc2s1 (centres undefined) | 2.96% | 3.46% | 0.64%
CN1CCc2cc(NS(=O)(=O)c3ccc(-c4ccc(Cl)cc4)cc3)c(OCCCN3CCCCC3)cc2CC1 | 1.09% | -0.92% | 0.92%
O=c1cc(NCCCNCc2cccc(Oc3ccccc3)c2)[nH]c2ccccc12 | 4.28% | 2.68% | 3.25%
Cc1cccc(C)c1CNc1cccc(-c2nc(C)c(C)[nH]2)c1 | 5.39% | 4.77% | 1.97%
Cc1ccc(O)c(Nc2c3c(c(C#N)c4nc5ccccc5n24)CCC3)c1 | 2.48% | 1.2% | -0.54%

Reference: ChEMBL document CHEMBL3433997, “St. Jude Leishmania screening dataset” (2016)
